System: T1, RSK4(Kin.Dom.2-C-terminal)
T1 construct: gene RPS6KA6
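Further: kd values determined as follow-up on hits from a single-replicate KINOMEscan panel screen.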

First: Nc1nc(-c2ccccc2F)c(-c2ccnc3ccccc23)s1 [GW560459]
Second: CCc1nc(-c2cccc(C)c2)c(-c2ccncc2)s1
The Kd of the first is 4.3-fold lower: 28 nM for the first, 120 nM for the second.

For `OCCCNc1nccc(-c2c(-c3cccc(C(F)(F)F)c3)nn3cc(C(F)(F)F)ccc23)n1` [GW630813], the Kd was 2700 nM.

— PMC5540273 (PLoS ONE, 2017)
